Data as given in ChEMBL document CHEMBL4513216, “Probing the Open Global Health Chemical Diversity Library for Multistage-Active Starting Points for Next-Generation Antimalarials” (ACS Infect Dis, 2020).
Out of some 69,000 compounds screened, about 8,600 (12%) showed an effect of 50% or more. This is one part of a sample in which strong results are shown more often than they occur.

test system: Plasmodium berghei; experiment: Screen against P. berghei liver stage (PbLuc), transformed with Luciferase, at 10uM; type: functional, HepG2; details: tested at 10 uM

Row | SMILES | INHIBITION [%]
1 | Cn1c(C(F)(F)F)nn(CCNC(=O)Nc2ccccc2Cl)c1=O | 21
2 | Cc1cnc(C)c(N2CCC(c3nccn3Cc3cscn3)CC2)n1 | 8.51
3 | CCCc1cc(CN(C)C2CCSCC2)n[nH]1 | 50.1
4 | O=C(Cc1ccccc1Cl)N1CCN(CC(O)COCCO)CC1 (configuration not stated) | 57.85
5 | Cc1noc(C)c1CCC(=O)N[C@@H]1CCC[C@@H](Oc2cccnc2)[C@@H]1O | -27.1
6 | COCC(=O)N1CCC(c2cc3n(n2)[C@@H](C(F)(F)F)C[C@@H](C)N3)CC1 | 49.6
7 | COc1ccc(OCC(=O)NS(=O)(=O)c2ccc(Cl)s2)cc1 | 17.7
8 | Cc1nn2cc(CNc3nccc(CCC(F)(F)F)n3)nc2s1 | -4.91
9 | Cc1ccc(NC2CCN(C(=O)c3n[nH]c4ccccc34)CC2)nn1 | 11
10 | CCOC1CCN(C(=O)NCc2ccc(CN3CCOCC3)cc2)CC1 | 61.8
11 | COc1ccc2ncn(Cc3ncc[nH]3)c(=O)c2c1 | -64.3
12 | O=S(=O)(Cc1ccon1)N1CCN(c2ccncc2Cl)CC1 | 38.9
13 | Cc1ccc(C(CNCc2c[nH]nc2C)N(C)C)cc1 (configuration not stated) | -4.33
14 | COCC1CN(Cc2cnn(C)c2)Cc2nn(C)cc21 (configuration not stated) | 25.2
15 | Cc1cc(C2CCCN(CCNS(=O)(=O)c3ccccc3)C2)n[nH]1 (configuration not stated) | 11.9
16 | Cc1ccsc1CNCc1c(C(C)C)nn(C)c1N1CCOCC1 | 9.52
17 | CN1CCc2nc(C3CCCN(S(=O)(=O)c4ccccc4)C3)ncc2C1 (configuration not stated) | 29.85
18 | Cc1cc(Br)ccc1CNC(=O)C1(O)CCSCC1 | 19.1
19 | Cc1nc(C(=O)N2CCOC(Cc3ccccc3)C2)co1 (configuration not stated) | -48.5
20 | Cc1ccccc1CC(=O)N1C[C@@H]2COC[C@]2(CN(C)C)C1 | 20.5
21 | Cc1nc(C2CCNC2)nc2c1CCC(=O)N2C (configuration not stated) | 17.265
22 | CCN1Cc2ccccc2CC2(CCN(C)CC2)C1=O | 26.5
23 | O=C(NCC1(O)CCSCC1)c1ccoc1 | -2.04

Row | SMILES | INHIBITION [%]
24 | O=C([C@@H]1CN(Cc2nccs2)C[C@H]2OCC[C@H]21)N1CCOCC1 | 14
25 | CCc1noc(CCC(=O)N2CCC(c3ccn[nH]3)C2)n1 (configuration not stated) | 10.97
26 | Cc1ccc(N2CC[C@H]3CO[C@H](CN(C)Cc4ccco4)[C@H]3C2)nn1 | 53.4
27 | CS(=O)(=O)c1cccc(C(=O)N2CCCC(n3cccn3)C2)c1 (configuration not stated) | 1.94
28 | O=C(NCC1CCS(=O)(=O)C1)c1ccc(NC(=O)c2ccco2)cc1 (configuration not stated) | 18.6
29 | C[C@@H]1C[C@H]2CN(C(=O)c3ccncn3)C[C@H]2O1 | -0.813
30 | COc1ccc(C(C)Nc2cnn(C)c(=O)c2Cl)cc1OC (configuration not stated) | 68.9
31 | O=C(CCCNC(=O)NCC1CCCO1)Nc1ccc(Cl)cc1 (configuration not stated) | 25.8
32 | CC(=O)c1cccc(CN2CCCC23CCN(c2ccccn2)CC3)c1 | 19.8
33 | O=C(NC1CCCC1)N1CCC2(CC1)CC(Oc1cccnc1)CO2 (configuration not stated) | 9.63
34 | Cc1noc(C)c1CN1CCO[C@H]2CN(Cc3ccc(F)cc3)C[C@H]21 | 49.2
35 | c1coc(CN2CCO[C@H]3[C@@H](OCC4CC4)CC[C@@H]32)c1 | 6.67
36 | O=c1cc(CN2CCCC2)nc2n1CCCN(Cc1ccoc1)C2 | -19.5
37 | O=C(Nc1cnc2n1CCCC2)C1CCCN1C1CCNCC1 (configuration not stated) | 15.7
38 | O=C(C1CCC1)N1CCC2(CCCN2CC2CC2)CC1 | 22.3
39 | CCN1C(=O)[C@H]2CN(CC(C)C)C[C@H]2C12CCN(C(=O)NC(C)C)CC2 | -16.9
40 | Cc1ccccc1CS(=O)(=O)c1nnc(C(C)NC(=O)OC(C)(C)C)o1 (configuration not stated) | 46.6
41 | CC(NC(=O)N1CCCC1)c1ccc(S(N)(=O)=O)cc1 (configuration not stated) | 33.7
42 | Cc1cnn(CC2CCCN2C(=O)Cn2nc(C)c(Cl)c2C)c1 (configuration not stated) | -41.5
43 | COc1cc(C2c3c(n[nH]c3C)N=C3COC(=O)C32)cc(Br)c1O (configuration not stated) | 62.3
44 | CNc1cc2c(nn1)CCN(C(=O)c1cccc3c1OCCO3)C2 | 51.1
45 | Cc1nnc(CNC(=O)CC2CCc3ccccc32)o1 (configuration not stated) | 13
46 | Cn1cnnc1C1CCCN(C(=O)NCc2ccccc2)C1 (configuration not stated) | -33.7

Row | SMILES | INHIBITION [%]
47 | CCc1ccc2c(c1)C(CCNC(=O)CCc1ccsc1)C(=O)N2 (configuration not stated) | 26.7
48 | CO[C@@H]1CCN(Cc2ccoc2)[C@H]1Cc1ccccc1 | 29.5
49 | COCc1cc(N2CCOCC2)n2nccc2n1 | -11.9
50 | Cc1nnc(-c2cccc(N3CCC(NC(C)CC(C)C)CC3)c2)s1 (configuration not stated) | 62.4
51 | COc1ccc(F)c(-c2cc(NCCO)nc(N)n2)c1 | -76.6
52 | Cc1cc(C)n(CCC2CC(=O)Nc3cc4[nH]ncc4cc32)n1 (configuration not stated) | 0.991
53 | CCN(C)C[C@H]1CC[C@@H](Cc2ccc3c(cnn3C)c2)O1 | 58.2
54 | CCCn1nccc1NC(=O)CN1CCc2cnc(C(C)C)nc2C1 | 55
55 | CCN(c1ccc(C(=O)N2CCCCCC2)cc1)S(=O)(=O)CC | 3.77
56 | FC(F)(F)c1cc(NCCCn2cccn2)nc(-c2cccnc2)n1 | 15.1
57 | O=C(C1CC1)N1CCC2(COCc3cnc(N4CCOCC4)nc32)C1 (configuration not stated) | 60.1
58 | COc1ccc(C(=O)CN(C2=NCCCCC2)c2ccccc2)cc1 | 20.1
59 | Cc1ccc(CN2CCc3nnc(CN4CCCC4=O)n3CC2)s1 | 37.1
60 | Cc1cc(C)cc(CN2C[C@@H]3OCCN(CC(=O)N(C)C)[C@@H]3C2)c1 | 66.6
61 | O=C(NC1CCCCC1)N1CCCC1c1nnc2n1CCNC2 (configuration not stated) | 32.5
62 | O=C([C@@H]1COC[C@H]2CN(C3CCCC3)C[C@H]21)N1CCCCO1 | 40.5
63 | Nc1nc(Cn2ccnc2-c2cc(CN3CCCC3)cs2)cs1 | 42.1
64 | Cc1cc(CN(CCCO)c2ccccc2)on1 | 56.5
65 | CNS(=O)(=O)c1ccc(CNC(=O)N(C)C(C)COC)cc1 (configuration not stated) | 44.9
66 | O=c1cc(Cn2cncn2)nc2n1CCCN(Cc1ccc(F)cc1)C2 | 22.5
67 | COCC(=O)N1CC[C@@H]2O[C@@H](C)C[C@H]2C1 | 10.1
